GSH bead fluor: compound fluoresces at 488/530 nm on GSH beads. GSH beads flow cytometry, compound fluorescence 488/530 nm; stronger effect = higher value. fluorescence (KMESF) at 10 µM. 190,000 tested, 0.25% active. AID 1776; in the data active = fluorescence above about 89;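 also: glutathione beads carrying GST-tagged Bcl family fusion proteins plus one bare bead set; values are compound well signal with DMSO vehicle wells as background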
RGS7-Gao reg: modulates binding of RGS7 to human Galphao; Multiplexed bead flow cytometry; actives lie on both sides; P09471; binding response (% of control), % at 10 µM; 220,000 tested, 0.35% active; AID 1439; in the data active = binding response below about 49% or above about 150%; inconclusive = no clear call, values can overlap the other calls; inactive = in between;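 also: fluorescent Galphao held in activated GDP-AlF4 state binding bead-coupled RGS7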
Target sequence (P09471 whole entry, looked up): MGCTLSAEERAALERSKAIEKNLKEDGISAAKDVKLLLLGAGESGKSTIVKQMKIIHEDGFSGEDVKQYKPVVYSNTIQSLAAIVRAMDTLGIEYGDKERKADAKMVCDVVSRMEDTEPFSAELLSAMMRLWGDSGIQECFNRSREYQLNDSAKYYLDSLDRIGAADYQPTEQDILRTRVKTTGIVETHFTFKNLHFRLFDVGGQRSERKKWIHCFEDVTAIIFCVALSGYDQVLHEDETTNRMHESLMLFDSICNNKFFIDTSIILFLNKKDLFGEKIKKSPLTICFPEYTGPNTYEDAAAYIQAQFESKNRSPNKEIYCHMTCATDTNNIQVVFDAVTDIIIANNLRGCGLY
RGS4-Gao reg: human RGS4-Galphao interaction regulation; P09471; Multiplexed bead flow cytometry, RGS4-Galphao binding; actives lie on both sides; binding response (% of control), % at 10 µM; 220,000 tested, 0.33% active; AID 1415; in the data active = binding response below about 49% or above about 150%; inactive = in between;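 also: fluorescent Galphao activated with aluminum fluoride binding bead-coupled RGS4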
RGS8-Gao reg: modulates binding of RGS8 to human Galphao; P09471; multiplexed bead flow cytometry; actives lie on both sides; response (percent of control binding), % at 10 µM; 220,000 tested, 0.34% active; AID 1423; in the data active = response below about 60% or above about 140%; inactive = in between;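 also: Galphao activated as the GDP aluminium fluoride complex binding bead-coupled RGS8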
Avidin fluor: compound fluoresces at 488/530 nm on avidin beads. compound fluorescence 488/530 nm, flow cytometry; stronger effect = higher value. fluorescence (KMESF) at 10 µM. 220,000 tested, 0.38% active; in the data active = fluorescence above about 47
RGS16-Gao: RGS16-Galphao interaction regulator (human); AID 1441; O15492+P09471; 220,000 tested, 0.38% active; bead-based flow cytometry RGS16-Galphao binding, fluorescence; actives lie on both sides; binding response (% of control), % at 10 µM;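 also: Galphao activated by GDP with aluminum fluoride before binding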
RGS4-Gao HTS: modulates binding between human RGS4 and Galphao; shares compounds with RGS16-Gao; RGS4–Galpha-o binding response, % at 10 µM; 1,600 tested, 99% active; multiplexed bead flow cytometry, RGS–Galpha-o binding;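 also: fluorescently labeled Galpha-o bound to GDP with aluminium fluoride binding biotinylated RGS beads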
Biotin-avidin: interferes with biotinylated probe binding to avidin beads | inhibition, % at 10 µM | streptavidin beads, fluorescein-biotin binding, flow cytometry | shares compounds with RGS16-Gao | 1,700 tested, under 10 active;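 active = inhibition above 50%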;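 also: median green fluorescence of gated singlet beads compared with DMSO control wells; 0% = DMSO wells and 100% = complete loss of bead fluorescence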
RGS8-Gao single: RGS8-Galphao interaction regulation, single point confirmation | shares compounds with RGS16-Gao | bead-based flow cytometry RGS8-Galphao binding, fluorescence; actives lie on both sides | binding response (% of control), % at 10 µM | 1,700 tested, 3% active | AID 1836; in the data active = binding response below about 72% or above about 130%; inactive = in between;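 also: Galphao activated as GDP AlF4 complex before binding bead RGS8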
RGS7-Gao confirm: confirmation of regulators of human RGS7-Galphao interaction | response (percent of control binding), % at 10 µM | shares compounds with RGS16-Gao | bead-based flow cytometry RGS7-Galphao binding; actives lie on both sides | 1,700 tested, 7.8% active; in the data active = response below about 75% or above about 130%; inactive = in between;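 also: fluorescent Galphao activated with GDP and aluminum fluoride binding bead-coupled RGS7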
RGS16-Gao conf: RGS16-Galphao interaction regulation, single point confirmation. 1,700 tested, 4% active. shares compounds with RGS16-Gao. response (% of control binding), % at 10 µM. bead-based flow cytometry, RGS16-Galphao binding; actives lie on both sides; in the data active = response below about 74% or above about 130%; inactive = in between;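 also: Galphao activated as the GDP aluminium fluoride complex binding bead-coupled RGS16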
RGS4-Gao confirm: confirmation of regulators of human RGS4-Galphao interaction. shares compounds with RGS16-Gao. RGS4-Galphao binding, multiplexed bead flow cytometry; actives lie on both sides. binding response (% of control), % at 10 µM. 1,700 tested, 4% active. AID 1840; in the data active = binding response below about 74% or above about 130%; inactive = in between
RGS19-Gao conf: RGS19-Galphao interaction regulation, single point confirmation. AID 1841. bead-based flow cytometry RGS19-Galphao binding; actives lie on both sides. 1,700 tested, 5% active. response (percent of control binding), % at 10 µM. shares compounds with RGS16-Gao; in the data active = response below about 50% or above about 160%; inactive = in between;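 also: 100% = no compound control and 0% = blank background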
Target sequence (P09471 whole entry, looked up): as above
Target sequence (P49795 whole entry, looked up): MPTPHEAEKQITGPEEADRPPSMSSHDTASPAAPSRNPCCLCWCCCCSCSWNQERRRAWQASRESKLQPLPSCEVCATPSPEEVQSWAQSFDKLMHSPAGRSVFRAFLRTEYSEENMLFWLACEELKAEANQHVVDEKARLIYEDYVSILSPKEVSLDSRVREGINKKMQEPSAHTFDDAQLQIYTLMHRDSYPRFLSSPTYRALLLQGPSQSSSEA
Numbers without * were called inactive; [ ] = dose if it differs, or a comment. Hits are enriched below; roughly 1.2% of the tested compounds scored in any of these assays. Unless noted, no rule for the calls is given here.

Cc1ccc(NC(=O)CN(C)CC(=O)Nc2cccc(F)c2)cc1S(=O)(=O)N1CCCCCC1 was read as GSH bead fluor 73, RGS7-Gao reg 112.2, RGS4-Gao reg 117.2, RGS8-Gao reg 101.0, Avidin fluor 16 and RGS16-Gao 117.4.
COc1ccccc1NC(=O)CC(c1ccc(OC(C)C)cc1)c1ccccc1OC (stereo not drawn) was read as GSH bead fluor 19, RGS7-Gao reg 106.5, RGS4-Gao reg 104.1, RGS8-Gao reg 104.0, Avidin fluor 7 and RGS16-Gao 102.2.
`CCOC(=O)N1CCN(c2nc(-c3ccc(OC)cc3)no2)CC1` gave GSH bead fluor 17, RGS7-Gao reg 102.9, RGS4-Gao reg 103.6, RGS8-Gao reg 102.0, Avidin fluor 8 and RGS16-Gao 100.6.
Screening CCN=c1scc(C)n1/N=C/c1ccc(O)c(O)c1O returned GSH bead fluor 26, RGS7-Gao reg 64.8, RGS4-Gao reg 80.3, RGS8-Gao reg 58.7*, Avidin fluor 4, RGS16-Gao 55.1, RGS4-Gao HTS 80.3*, Biotin-avidin 0.7, RGS8-Gao single 66.8*, RGS7-Gao confirm 63.8*, RGS16-Gao conf 63.6*, RGS4-Gao confirm 78.2 and RGS19-Gao conf 46.9*.
Cn1c(-n2c(CCCN3C(=O)c4ccccc4C3=O)nc3ccccc3c2=O)nc2ccccc21 was read as GSH bead fluor 255*, RGS7-Gao reg 116.0, RGS4-Gao reg 180.5*[activator], RGS8-Gao reg 117.8, Avidin fluor 42, RGS16-Gao 725.0, Biotin-avidin -1.3, RGS8-Gao single 102.5, RGS7-Gao confirm 106.7, RGS16-Gao conf 103.4, RGS4-Gao confirm 103.4 and RGS19-Gao conf 104.7.
`CCC(CC)NC(=O)c1cccc([N+](=O)[O-])c1C` gave GSH bead fluor 10, RGS7-Gao reg 113.5, RGS4-Gao reg 115.8, RGS8-Gao reg 137.9, Avidin fluor 5, RGS16-Gao 237.2*[activator], RGS4-Gao HTS 115.8*, Biotin-avidin -0.1, RGS8-Gao single 100.8, RGS7-Gao confirm 100.2, RGS16-Gao conf 99.3, RGS4-Gao confirm 98.4 and RGS19-Gao conf 98.7.
Screening Cc1ccc(-c2nn[nH]n2)o1 returned GSH bead fluor 10, RGS7-Gao reg 151.2*[activator], RGS4-Gao reg 122.9, RGS8-Gao reg 101.5, Avidin fluor 81*, RGS16-Gao 104.9, RGS4-Gao HTS 122.9*, Biotin-avidin 1.6, RGS8-Gao single 102.6, RGS7-Gao confirm 100.9, RGS16-Gao conf 103.0, RGS4-Gao confirm 101.1 and RGS19-Gao conf 92.2.
`O=C(Nc1ccccn1)NC1CCCCC1` gave GSH bead fluor 32, RGS4-Gao reg 198.9*[activator], Biotin-avidin 0.1, RGS8-Gao single 100.8, RGS7-Gao confirm 101.5, RGS16-Gao conf 101.5, RGS4-Gao confirm 103.5 and RGS19-Gao conf 111.0.
For CCCCOCCCNC(=O)C1CCCCC1 the results were GSH bead fluor 31, RGS7-Gao reg 50.9, RGS4-Gao reg 83.6, RGS8-Gao reg 55.0*, Avidin fluor 4, RGS16-Gao 66.1, RGS4-Gao HTS 83.6*, Biotin-avidin 0.4, RGS8-Gao single 107.2, RGS7-Gao confirm 104.1, RGS16-Gao conf 111.2, RGS4-Gao confirm 103.7 and RGS19-Gao conf 101.8.
Screening Cc1cc(C)nc(/N=C(\N)Nc2ccccc2-c2ccccc2)n1 returned GSH bead fluor 26, RGS7-Gao reg 106.9, RGS4-Gao reg 100.6, RGS8-Gao reg 101.6, Avidin fluor 10 and RGS16-Gao 113.0.
CCN(CC)c1ccc(/C=N\N2CCN(Cc3ccc(C)cc3)CC2)cc1 was read as GSH bead fluor 20, RGS7-Gao reg 105.6, RGS4-Gao reg 104.9, RGS8-Gao reg 102.8, Avidin fluor 12 and RGS16-Gao 109.3.
Cc1onc(-c2c(F)cccc2Cl)c1C(=O)OCC(=O)NC(c1ccccc1)c1ccccc1 was read as GSH bead fluor 5, RGS7-Gao reg 99.7, RGS4-Gao reg 101.0, RGS8-Gao reg 101.9, Avidin fluor 5 and RGS16-Gao 97.3.
Cc1cccc(CC2S/C(=N/c3ccccn3)NC2=O)c1 (stereo not drawn) was read as GSH bead fluor 21, RGS7-Gao reg 113.7, RGS4-Gao reg 113.3, RGS8-Gao reg 141.5*[activator], Avidin fluor 6, RGS16-Gao 236.5, RGS4-Gao HTS 113.3*, Biotin-avidin -1.3, RGS8-Gao single 108.7, RGS7-Gao confirm 105.1, RGS16-Gao conf 106.3, RGS4-Gao confirm 103.3 and RGS19-Gao conf 108.8.
CCc1ccc(NC(=O)CSc2nnc(Cn3c(=O)sc4ccccc43)n2C)cc1 was read as GSH bead fluor 16, RGS7-Gao reg 103.5, RGS4-Gao reg 103.1, RGS8-Gao reg 102.2, Avidin fluor 27 and RGS16-Gao 104.8.
CC(C)CC(NC(=O)c1ccccc1)C(=O)OCC(=O)Nc1ccc(Br)cn1 (stereo not drawn) was read as GSH bead fluor 36, RGS7-Gao reg 237.9*[activator], RGS4-Gao reg 137.2, RGS8-Gao reg 91.6, Avidin fluor 346*, RGS16-Gao 120.0, RGS4-Gao HTS 137.2*, Biotin-avidin -1.1, RGS8-Gao single 96.4, RGS7-Gao confirm 93.6, RGS16-Gao conf 93.3, RGS4-Gao confirm 93.9 and RGS19-Gao conf 101.2.

Screening data deposited in PubChem by NMMLSC.
